Some test systems named below: SR leukemia; RPMI-8226 leukemia; OVCAR-8 ovarian; OVCAR-5 ovarian; OVCAR-4 ovarian; SK-OV-3 ovarian; IGROV1 ovarian; HS 578T breast; NCI/ADR-RES ovarian; T-47D breast; BT-549 breast; MDA-MB-435 melanoma; SW-620 colon; MCF7 breast; HCT-116 colon; HCC-2998 colon; KM12 colon.
Holding throughout (experiment): NCI-60 one-dose screen, 48 h (100 = growth as untreated, 0 = no growth, -100 = all killed)
What all share (conditions): 10 µM unless noted

Each structure is given as a SMILES string. The panel holds about 83,000 compounds, 20% with a hit somewhere; the sample as a whole holds those more often.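 Interpretation: 100, growth as untreated; towards 0, rising growth inhibition; 0, no net growth; 0 to -100, cell death. Compounds scoring below 10 were considered active.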 Values without a mark were called inactive. Activity calls are given as the source filed them.

This is an account of results in PubChem BioAssay (NCI).

For `C#C[C@]1(O)CC[C@H]2[C@@H]3CC=C4c5sc(Nc6cc(Cl)ccn6)nc5CC[C@]4(C)[C@H]3CC[C@@]21C`, the growth was 4.56% (active) in the test on SR leukemia; -22.9% (active) in the test on RPMI-8226 leukemia; 48.7% with OVCAR-8 ovarian; 47.5% in the test with OVCAR-5 ovarian; 68.1% in the test on OVCAR-4 ovarian; -1.88% (active) in the test with SK-OV-3 ovarian. Moreover, the growth was 40.1% in the test with IGROV1 ovarian; -3.53% (active) in the test on HS 578T breast; 34.7% with NCI/ADR-RES ovarian; 36.6% in the test with T-47D breast; 20% in the test with BT-549 breast; -61.6% (active) in the test on MDA-MB-435 melanoma. Further, the growth with SW-620 colon is -1.44% (active); with MCF7 breast, -64% (active); in the test with HCT-116 colon, 14.4%; in the test with HCC-2998 colon it was 39.8%; in the test with KM12 colon it was -0.602% (active).

For `CS(=O)(=O)c1ccc2c(c1)c1c(n2S(=O)(=O)c2ccc(Cl)cc2)CCCC1`, the growth with SR leukemia was 12.3%; in the test on RPMI-8226 leukemia it was 19.1%; in the test with OVCAR-8 ovarian, 31.9%; with OVCAR-5 ovarian, 40.2%; in the test with OVCAR-4 ovarian, 64.7%; in the test on SK-OV-3 ovarian, 29.7%. Further, the growth in the test on IGROV1 ovarian is 48%; with HS 578T breast it was 0.523% (active); in the test on NCI/ADR-RES ovarian, 21%; in the test with T-47D breast it was 23%; with BT-549 breast, -1.38% (active); in the test with MDA-MB-435 melanoma it was -11% (active). For the same compound, the growth with SW-620 colon was 9.36% (active); in the test on MCF7 breast, 16.9%; with HCT-116 colon, 19.2%; with HCC-2998 colon it was 30.1%; with KM12 colon it was 29.3%.

As to `N#Cc1c(-c2ccccc2)cc(-c2c[nH]c3ccccc23)nc1-c1c[nH]c2ccccc12`, the growth in the test with SR leukemia was 96.7%; in the test on RPMI-8226 leukemia, 101%; in the test on OVCAR-8 ovarian it was 98.7%; with OVCAR-5 ovarian it was 103%; in the test with OVCAR-4 ovarian, 104%; in the test with SK-OV-3 ovarian, 93.3%. Moreover, the growth is 82.1% in the test with IGROV1 ovarian; 93.4% with HS 578T breast; 98.3% in the test with NCI/ADR-RES ovarian; 86.7% with T-47D breast; 94.7% in the test with BT-549 breast; 103% with MDA-MB-435 melanoma. Besides, the growth in the test on SW-620 colon was 102%; with MCF7 breast, 95%; in the test with HCT-116 colon, 103%; in the test with HCC-2998 colon, 93.6%; in the test on KM12 colon, 103%.

Turning to `Cc1cn(-c2cc(NC(=O)c3cncc(C#Cc4cnc5ccc(OCCCS(C)(=O)=O)nn45)c3)cc(C(F)(F)F)c2)cn1`, the growth in the test with SR leukemia was 2.78% (active); in the test with RPMI-8226 leukemia it was 39.5%; in the test with OVCAR-8 ovarian, 15.4%; in the test on OVCAR-5 ovarian, 22.6%; with OVCAR-4 ovarian, 58.4%; in the test on SK-OV-3 ovarian it was 104%. Further, the growth in the test with IGROV1 ovarian is 14.4%; in the test on HS 578T breast it was -3.18% (active); in the test on NCI/ADR-RES ovarian, 89.6%; in the test with T-47D breast it was 30.5%; in the test with BT-549 breast, -1.88% (active); in the test with MDA-MB-435 melanoma, 34.7%. Besides, the growth with SW-620 colon is 8.59% (active); with MCF7 breast, 0.458% (active); in the test with HCT-116 colon, 3.57% (active); with HCC-2998 colon it was 17.4%; in the test with KM12 colon it was -17.8% (active).

On to `COc1ccc(-c2nc3cc(Cl)c(Cl)cc3n2CC(=O)N=Nc2c(O)[nH]c3ccccc23)cc1`, for which the growth with SR leukemia is 66.4%; in the test on RPMI-8226 leukemia it was 62.5%; in the test with OVCAR-8 ovarian, 78.4%; in the test on OVCAR-5 ovarian, 63%; with OVCAR-4 ovarian it was 75.1%; in the test with SK-OV-3 ovarian, 100%. Moreover, the growth with IGROV1 ovarian is 52.9%; in the test with HS 578T breast it was 53.4%; in the test on NCI/ADR-RES ovarian, 44.3%; in the test on T-47D breast it was 57.8%; in the test with BT-549 breast it was 78.3%; with MDA-MB-435 melanoma, 68.8%. Besides, the growth was 62.4% in the test with SW-620 colon; 45.7% with MCF7 breast; 22.6% in the test on HCT-116 colon; 66% in the test on HCC-2998 colon; 68.2% in the test on KM12 colon.

With `CSc1nccc(-c2c(-c3ccc(F)c(OCc4ccc(F)cc4)c3)nc3sccn23)n1`, the growth in the test on SR leukemia is 73.4%; with RPMI-8226 leukemia, 53.2%; in the test with OVCAR-8 ovarian it was 84.4%; with OVCAR-5 ovarian it was 95.4%; in the test on OVCAR-4 ovarian, 61.8%; in the test with SK-OV-3 ovarian it was 71.4%. The growth with IGROV1 ovarian was 55.8%; with HS 578T breast, 88.2%; with NCI/ADR-RES ovarian it was 73.6%; in the test with T-47D breast, 65.9%; in the test on BT-549 breast it was 71.3%; in the test with MDA-MB-435 melanoma it was 59.7%. In addition, the growth in the test on SW-620 colon is 48.9%; with MCF7 breast, 65%; in the test on HCT-116 colon, 51.3%; in the test on HCC-2998 colon, 93.4%; in the test on KM12 colon it was 80.1%.

Turning to `O=C1CSC(=O)N1Cc1cc2ccccc2nc1Cl`, the growth in the test with SR leukemia is 98.2%; in the test with RPMI-8226 leukemia it was 98.8%; in the test with OVCAR-8 ovarian it was 98.7%; with OVCAR-5 ovarian it was 101%; in the test with OVCAR-4 ovarian, 99.2%; with SK-OV-3 ovarian it was 110%. The growth is 99.9% in the test with IGROV1 ovarian; 97.1% in the test on HS 578T breast; 105% in the test on NCI/ADR-RES ovarian; 92.5% with T-47D breast; 95.6% in the test with BT-549 breast; 99.3% in the test with MDA-MB-435 melanoma. For the same compound, the growth with SW-620 colon is 103%; in the test with MCF7 breast, 92.5%; in the test on HCT-116 colon, 106%; in the test on HCC-2998 colon, 105%; in the test on KM12 colon, 101%.

Take `Cn1cc(-c2nn3cc(-c4ccncc4)nc3s2)c2cc(Cl)ccc21`: the growth in the test on SR leukemia was -4.53% (active); in the test with RPMI-8226 leukemia, 19.5%; in the test with OVCAR-8 ovarian it was 14.6%; with OVCAR-5 ovarian, 66.8%; in the test on OVCAR-4 ovarian it was 78.6%; in the test with SK-OV-3 ovarian, 89.5%. In addition, the growth in the test with IGROV1 ovarian is 17.2%; in the test with HS 578T breast, 49.8%; in the test on NCI/ADR-RES ovarian it was 32.4%; in the test on T-47D breast, 31.3%; in the test with BT-549 breast it was 46%; in the test on MDA-MB-435 melanoma, 14.5%. The growth in the test on SW-620 colon was 18.8%; in the test on MCF7 breast, 17%; in the test on HCT-116 colon, -52.9% (active); in the test on HCC-2998 colon, 36.3%; in the test with KM12 colon it was 56.5%.

Turning to `CCOC(=O)/C(F)=C/C1CC1CCc1cccc(C(F)(F)F)c1` (stereo not drawn), the growth in the test on SR leukemia is 106%; in the test with RPMI-8226 leukemia it was 102%; with OVCAR-8 ovarian, 104%; with OVCAR-5 ovarian, 100%; in the test on OVCAR-4 ovarian it was 107%; in the test on SK-OV-3 ovarian, 99.8%. Further, the growth in the test with IGROV1 ovarian is 113%; in the test with HS 578T breast it was 103%; in the test on NCI/ADR-RES ovarian, 106%; with T-47D breast, 108%; with BT-549 breast, 113%; in the test with MDA-MB-435 melanoma, 103%. Moreover, the growth with SW-620 colon was 102%; in the test with MCF7 breast, 95%; with HCT-116 colon, 110%; in the test on HCC-2998 colon, 109%; with KM12 colon, 99.1%.
